# Epigenetic mod – derepresses silenced GFP locus in mouse C127i cells; Potency, µM (doses to about 46.1 µM); mouse C127i GFP locus derepression, cytometry, 30 h; actives 0.09% (n = 68,000); AID 597
#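 Locus derepression in mouse mammary C127i cells whose integrated CMV-GFP reporter is normally silent; GFP expression after 30 h compound treatment was quantified by counting fluorescent cells.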
# ERK AVP inh – blocks ERK signaling stimulated by vasopressin. HEK293-V1b, vasopressin-stimulated pERK AlphaScreen. actives 0.99% (n = 72,000). Potency, µM (highest dose often 57.5 µM), actives largely listed as inhibitors; note: nearly all actives have a fitted effect of over 55% in size
#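 Phosphorylated ERK1/2 detected via AlphaScreen bead proximity in lysates of V1b-expressing HEK293 cells given 25 nM vasopressin for 5 min after 30 min compound exposure (37 °C). AC50 from Hill equation; basal DMSO 0%, vasopressin 100%.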
# Tau fil binding – binders of human tau filaments; Potency, µM (highest dose often 57.1 µM); actives 2% (n = 71,000); recombinant tau filaments, thioflavin S fluorescence, 15 h; filaments grown with octadecylsulfate alongside compound; P10636; AID 596;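 note: actives lower thioflavin S fluorescence by blocking filaments or displacing dye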
# Target sequence (P10636 whole entry, looked up): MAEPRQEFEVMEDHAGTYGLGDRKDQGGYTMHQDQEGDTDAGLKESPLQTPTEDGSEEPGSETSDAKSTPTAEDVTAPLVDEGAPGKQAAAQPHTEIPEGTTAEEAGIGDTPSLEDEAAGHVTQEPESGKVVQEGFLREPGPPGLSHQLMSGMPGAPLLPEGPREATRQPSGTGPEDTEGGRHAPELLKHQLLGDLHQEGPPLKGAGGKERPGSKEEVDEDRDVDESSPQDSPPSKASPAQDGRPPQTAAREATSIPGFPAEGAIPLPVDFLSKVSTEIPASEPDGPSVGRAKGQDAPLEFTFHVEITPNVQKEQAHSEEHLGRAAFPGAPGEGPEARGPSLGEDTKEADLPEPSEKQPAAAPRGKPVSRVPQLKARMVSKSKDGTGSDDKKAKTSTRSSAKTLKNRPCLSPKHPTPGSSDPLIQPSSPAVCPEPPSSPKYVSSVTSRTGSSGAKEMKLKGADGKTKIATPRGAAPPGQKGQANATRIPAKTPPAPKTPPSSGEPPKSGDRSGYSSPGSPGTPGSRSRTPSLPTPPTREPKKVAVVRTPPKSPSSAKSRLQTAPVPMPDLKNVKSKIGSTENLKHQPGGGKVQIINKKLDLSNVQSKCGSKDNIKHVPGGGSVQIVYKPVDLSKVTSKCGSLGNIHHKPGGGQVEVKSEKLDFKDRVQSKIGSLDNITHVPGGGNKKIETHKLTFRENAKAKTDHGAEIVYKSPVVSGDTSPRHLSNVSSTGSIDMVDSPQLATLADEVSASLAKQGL
#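 His-tagged recombinant human tau (exons 2, 3, 10; 1 uM final) fibrillized with 30 uM sodium octadecylsulfate, 15 h at 37 C, in pH 7.4 HEPES buffer with 10 uM thioflavine S and 5 mM DTT. Reduced ThS fluorescence (450/510 nm) marks activity.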
# Hsp90 Hop PPI – changes Hsp90-Hop TPR2A binding signal, up or down; Potency, µM (highest dose often 57 µM); AID 595; actives 0.44% (n = 71,000); AlphaScreen TPR2A-His6 binding biotin-Hsp90 C-terminal peptide; active = well fitted curve in either direction with a large enough effect; inconclusive = small, poorly fitted or top-dose-only effect, or another doubt
# HBB splicing – alters splicing of the hemoglobin beta chain. Potency, µM (highest dose often 46.1 µM), actives largely listed as activators. actives 0.06% (n = 65,000). HBB splicing reporter cell assay, activation; EGFP reporter with mutant IVS2-654 intron; response scale: normalised to 500 nM splice-correcting PNA
#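 HeLa cells stably expressing EGFP interrupted by mutant beta-globin intron 2 (IVS2-654), 500/well in 2% FCS. Treated with compound for 2 days at 37C. Splicing correction scored as total well GFP intensity (488 nm excitation, 500-520 nm emission); 500 nM antisense PNA served as control.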
# UbGFP stabilizer – ubiquitin-GFP accumulation via proteasome inhibition. Ubiquitin-GFP reporter cells, proteasome inhibition, GFP fluorescence; response scale: untreated = 0%, 10 µM MG-132 = 100%. Potency, µM (highest dose often 45.9 µM), hits mostly activators. 67,000 tested, under 10 active; active = well fitted activation curve with a large enough effect, not every such curve was filed as active; inconclusive = small, poorly fitted or top-dose-only effect, or another doubt; inactive = no such curve, though single readings can be large or run the other way
#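 Reporter cells (U2OS, ubiquitin-G76V-GFP fusion) are plated overnight, then treated 4 hr at 37 °C with compound titrations from 46 uM down to 2.9 nM. Activity is scaled against untreated cells and 10 uM MG-132.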
# Numbers stand for hits; . = inactive; ? = inconclusive; / = no result shown; ! = not confirmed by another sample; [ ] = remark or other dose. Most compounds without a hit are left out; they make up all but 3% or so of the library. Unless noted, calls come from the whole dose curve; as a rule, active = well fitted curve in the direction sought with a large enough effect; inconclusive = small, poorly fitted or top-dose-only effect, or another doubt; inactive = no such curve, though single readings can be large; an effect the other way counts as inactive or inconclusive.
SMILES,Epigenetic mod,ERK AVP inh,Tau fil binding,Hsp90 Hop PPI,HBB splicing,UbGFP stabilizer
CO[C@@H]([CH2][Hg])CN1C(=O)c2ccccc2S1(=O)=O.Cn1c(=O)c2nc[nH]c2n(C)c1=O,.[9.22 µM],.[11.5 µM],.[11.4 µM],.[11 µM],.[9.22 µM],.[9.17 µM]
C=CCn1c(O)c(C(CC)=Nc2ccc(N(CC)CC)cc2)c(=O)[nH]c1=O,.,.,.,.,.[1.84 µM],.
C/C=C1\C[C@H](C)[C@](O)(CO)C(=O)OCC2=CCN3CC[C@@H](OC1=O)[C@@H]23,.[9.22 µM],/,.,.,/,.
COc1cc2c(cc1OC)-c1c(O)c(OC)cc3c1[C@@H](C2)N(C)CC3,.[9.22 µM],/,31.6µM,?,/,.
O=C1C[C@@H]2OCC=C3CN4CC[C@]56c7ccccc7N1[C@H]5[C@@H]2[C@H]3C[C@@H]46,.[9.22 µM],/,?,.,/,.
CN(C)[C@@H]1C(=O)C(C(N)=O)=C(O)[C@]2(O)C(=O)C3=C(O)c4c(O)cccc4[C@](C)(O)[C@H]3C[C@@H]12,.[9.22 µM],.[11.5 µM],.[11.4 µM],.[11 µM],.[9.22 µM],.[9.17 µM]
CCCCCCCCCCCCCl,/,.,.,.,.,/
CNc1ccccc1C(=O)O,/,.,/,/,/,/
CCCCCCCCCCCCCC(=O)O[C@H]1[C@@H](C)[C@@]2(O)[C@@H](C=C(CO)C[C@]3(O)C(=O)C(C)=C[C@@H]23)C2C(C)(C)[C@]21OC(C)=O (stereo not given in full),.,.,.,.,.,.
CCCCc1ccc2[nH]cc(CCN)c2c1,.,.,15.8µM,.,.,.
C[C@]12CC[C@H](O)C[C@@H]1CC[C@H]1[C@H]2CC[C@]2(C)[C@H](C(=O)CO)CC[C@@H]12,.,.,.,.,.,.
N#CSCSC#N,/,16µM,.,.,.,/
CC(C)=CCCC1(C)C=Cc2c(O)c3c(c(CC=C(C)C)c2O1)OC12C(=CC4CC1C(C)(C)OC2(C/C=C(/C)C(=O)O)C4O)C3=O (stereo not given),/,5.01µM,/,/,/,/
CCN1C(=O)c2c(C)nc3ccccc3c2C1=O,.,?,15.8µM,.,.,.
Cc1ccc2c(c1N)C(=O)c1ccccc1C2=O,/,?,4µM,.,?,/
CC(=O)[C@@H]1CC[C@H]2[C@H]3CC[C@H]4C[C@@H](O)CC[C@]4(C)[C@@H]3CC[C@]12C,.,.,.,.,.,.
COCCCn1c(N)c(C(=O)NCCC(C)C)c2nc3ccccc3nc21,.,.,.,25µM,.[0.369 µM],.
Nc1ccc(N2CCN(Cc3ccccc3Cl)CC2)c(Cl)c1,.,.,25.1µM,.,.,.
COc1cc2c(cc1OC)-c1c(OC)c(OC)cc3c1C(C2)N(C)CC3 (stereo not given),.,.,?,.,.,.
O=S1OCC2C(CO1)C1(Cl)C(Cl)=C(Cl)C2(Cl)C1(Cl)Cl (stereo not given),/,.,.,.,.,/
C[C@@H](Cc1ccc2c(c1)OC(C(=O)O)(C(=O)O)O2)NC[C@H](O)c1cccc(Cl)c1,.,.,.,.,.,.
O=C(Nc1ccc2c(c1)OCO2)c1cn(Cc2ccc(F)cc2)nn1,.,.,12.6µM,.,/,.
CCC(COC(=O)c1cc(OC)c(OC)c(OC)c1)(c1ccccc1)N(C)C (stereo not given),.,32µM,/,/,/,/
N#C/C(=C\c1ccc(O)c(O)c1)C(N)=S,.,16µM!,.,?,.,.
S=C(S)N1CCCC1,0.631µM,?,?,.,.,.
SMILES,Epigenetic mod,ERK AVP inh,Tau fil binding,Hsp90 Hop PPI,HBB splicing,UbGFP stabilizer
N[C@]1(C(=O)O)CC[C@@H](C(=O)O)C1,.,/,.,.,.,.
CC1=NN(c2ccccc2)C(=O)[C@@H]1N=Nc1ccc([As](=O)(O)O)c(O)c1,.[9.22 µM],.[11.5 µM],3.2µM,.[11 µM],.[9.22 µM],.[9.17 µM]
C[C@H]1CC[C@@H]2[C@@H](C)[C@H]3[C@H](C[C@H]4[C@@H]5CC=C6CC(O[C@@H]7O[C@H](CO)[C@H](O)[C@H](O[C@@H]8O[C@H](CO)[C@@H](O)[C@H](O)[C@H]8O)[C@H]7O[C@H]7O[C@@H](C)[C@H](O)[C@@H](O)[C@H]7O)CC[C@]6(C)[C@H]5CC[C@]34C)N2C1 (stereo not given in full),/,.,.,.,.,/
C[C@@H]1[C@@H]2Cc3ccc(O)cc3[C@@]1(C)CCN2CC1CC1,.,.,.,.,.,.
C=CCn1c(O)c(C(C)=Nc2ccc(N(CC)CC)cc2)c(=O)[nH]c1=O,.,.,16µM,.,.[1.84 µM],.
COc1ccc(Cn2c(N)c(C(=O)NCc3ccco3)c3nc4ccccc4nc32)cc1,.,.,6.3µM,.,.,.
N[C@H](Cc1c[nH]c2ccccc12)P(=O)(O)O,.[9.22 µM],.[11.5 µM],.[11.4 µM],.[11 µM],.[9.22 µM],.[9.17 µM]
C=CCn1c(O)c(C(C)=Nc2ccc(N(C)C)cc2)c(=O)[nH]c1=O,.,13µM,.,.,.[1.84 µM],.
CC(C)CCCC1(C)C=Cc2c(O)c3c(c(CCC(C)C)c2O1)OC12C(CC4CC1C(C)(C)OC2(CCC(C)C(=O)O)C4O)C3=O (stereo not given),/,.,/,/,/,/
CC1(C)CCC(C)(C)c2c1ccc(O)c2Cc1c(O)ccc2c1C(C)(C)CCC2(C)C,.[9.22 µM],.[11.5 µM],.[11.4 µM],.[11 µM],.[9.22 µM],.[9.17 µM]
C[C@H](CCC(=O)O)[C@H]1CC[C@H]2[C@@H]3CC[C@@H]4C[C@H](O)CC[C@]4(C)[C@H]3CC[C@]12C,/,40µM,.,.,.,/
COC(=O)/C=C\C(=O)N[C@@H]1CC[C@@]2(O)[C@H]3Cc4ccc(O)c5c4[C@@]2(CCN3CC2CC2)[C@@H]1O5,.,.,31.6µM,.,/,.
O=C(O)CN1CCN(CC(=O)O)CC(=O)[O][Hg][O]C(=O)C1,.[9.22 µM],.[11.5 µM],.[11.4 µM],.[11 µM],.[9.22 µM],.[9.17 µM]
Cc1o[nH]c(=O)c1C[C@H](N)C(=O)O,.,.,31.6µM!,.,.,.
CC1CC[C@@]2(OC1)O[C@@H]1[C@@H](O)[C@H]3C4CC[C@H]5C[C@@H](O[C@@H]6O[C@H](CO)[C@H](O[C@@H]7O[C@H](CO)[C@@H](O)[C@H](O[C@@H]8OC[C@@H](O)[C@H](O)[C@H]8O)[C@H]7O[C@@H]7O[C@H](CO)[C@@H](O)[C@H](O[C@@H]8O[C@H](CO)[C@@H](O)[C@H](O)[C@H]8O)[C@H]7O)[C@H](O)[C@H]6O)[C@H](O)C[C@]5(C)C4CC[C@]3(C)[C@H]1[C@@H]2C (stereo not given in full),/,40µM,/,/,/,/
CC(C)C[C@H](NP(=O)(O)O[C@@H]1O[C@@H](C)[C@@H](O)[C@@H](O)[C@H]1O)C(=O)N[C@@H](Cc1c[nH]c2ccccc12)C(=O)O,.,.,.,.,.,.
O=[As](O)(O)c1ccc(N=Nc2ccc([As](=O)(O)O)cc2)cc1,.[9.22 µM],.[11.5 µM],.[11.4 µM],.[11 µM],.[9.22 µM],.[9.17 µM]
NCCc1c[nH]c2ccccc12,.,.,.,.,.,.
CN1CCN(C(=O)COc2ccc3ccccc3c2Br)CC1,.,.,16µM,2.5µM,.,.
O=S(=O)(O)/C(=C\c1ccccc1)c1ccccc1 (tested in a mixture with another compound),.[9.22 µM],.[11.5 µM],.[11.4 µM],.[11 µM],.[9.22 µM],.[9.17 µM]
CN(N=O)c1ccc(O)c(O)c1,.,.,.,3.2µM,.,.
Cc1o[nH]c(=O)c1C[C@@H](N)C(=O)O,.,.,?,.,/,.
O=[N+]([O-])c1cccc2ccccc12,/,.,.,.,.,/
CC[C@H](CO)NC(=O)[C@@H]1C=C2c3cccc4[nH]cc(c34)C[C@@H]2N(C)C1,.,.,.,.,.,.
